# The supplement of paper PMC9844399
# A number with no mark means an inactive call.
# Test system: HeLa
# Test: MALAT1 nuclear FISH intensity, robust Z-score vs DMSO; higher = more nuclear MALAT1 lncRNA, active = -3 or less
# Conditions: 10 µM; 6 h
# 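Also: High-content confocal imaging of branched-DNA amplified FISH in 384-well plates, Hoechst-defined nuclei, score is well value minus plate DMSO median over DMSO robust SD, four wells per compound.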
row,Compound,MALAT1 nuclear FISH intensity
1,CC(C)NCC(O)c1ccc(O)c(O)c1 (stereo not given),-0.316
2,C=CC(N)CCC(=O)O (stereo not given) [Vigabatrin],-0.56
3,CC[C@H](C)[C@H](N)C1=N[C@H](C(=O)N[C@@H](CC(C)C)C(=O)N[C@H](CCC(=O)O)C(=O)N[C@H](C(=O)N[C@H]2CCCCNC(=O)[C@H](CC(N)=O)NC(=O)[C@@H](CC(=O)O)NC(=O)[C@H](Cc3cnc[nH]3)NC(=O)[C@@H](Cc3ccccc3)NC(=O)[C@H]([C@@H](C)CC)NC(=O)[C@@H](CCCN)NC2=O)[C@@H](C)CC)CS1 [Bacitracin],-0.21
4,CCN(CC)CCCC(C)Nc1c2ccc(Cl)cc2nc2ccc(OC)cc12 (stereo not given),-2.2
5,Cc1cc(CS(=O)(=O)c2ccccc2)cc(OCc2ccc(CN3CCC[C@@H]3CO)cc2)c1,-1.72
